# Where a name gives a salt, the structure may show the parent alone.
# How the values were obtained:
# Details in all cases: 10 µM; exposure time 6 h
# [1] = tested on: Danio rerio larvae (5 dpf); experiment: difference in excitability vs DMSO (percentage points); higher = more excitable than DMSO
# Summary of the method: (§1)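 Wild-type zebrafish larvae at 5 dpf were kept in 96-well plates and exposed for 6 h to 100 µL egg water holding library compound at a final concentration of 10 µM. From 3 h into exposure, the plates were held at 28.5 ℃ and photographed every 6 s through a 3-h programme of moving lines and 100 ms, 400Hz tones. Each behaviour was scored by Z-LaP Tracker, a DeepLabCut model, and averaged over 48 larvae per compound. Every value gives the compound mean minus the vehicle control mean, in percentage points.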
# [2] = tested on: Danio rerio larvae (5 dpf); experiment: difference in startle response vs DMSO (percentage points); higher = stronger startle than DMSO
# Summary of the method: as §1
# [3] = tested on: Danio rerio larvae (5 dpf); experiment: difference in activity during first hour vs DMSO (percentage points); higher = more activity than DMSO
# Summary of the method: as §1
# [4] = tested on: Danio rerio larvae (5 dpf); experiment: difference in habituation to acoustic stimuli vs DMSO (percentage points); higher = more habituation than DMSO
# Summary of the method: as §1
# [5] = tested on: Danio rerio larvae (5 dpf); experiment: difference in combined optomotor response to red, green and blue moving lines vs DMSO (percentage points); higher = stronger optomotor response than DMSO
# Summary of the method: as §1
smiles,measurement,setting,value
Cc1ncc([N+](=O)[O-])n1CC(C)O (stereo not given) [Secnidazole],difference in excitability,[1],4.12
same,difference in startle response,[2],-1.25
same,difference in activity during first hour,[3],19.9
same,difference in habituation to acoustic stimuli,[4],-6.46
same,difference,[5],6.66
CO[C@H]1O[C@@H]2O[C@@]3(C)CC[C@H]4[C@H](C)CC[C@@H]([C@H]1C)[C@@]24OO3 [Artemether],difference in excitability,[1],17.2
same,difference in startle response,[2],3.03
same,difference in activity during first hour,[3],-1.53
same,difference in habituation to acoustic stimuli,[4],3.23
same,difference,[5],7.61
"COc1ccc2cc(C(C)C(=O)O)ccc2c1 (single isomer, unassigned; (+)) [(+)-Naproxen]",difference in excitability,[1],3.24
same,difference in startle response,[2],2.79
same,difference in activity during first hour,[3],-2.88
same,difference in habituation to acoustic stimuli,[4],2.25
same,difference,[5],-3.32
CC(=O)O[C@H]1Cc2ccccc2N(C(N)=O)c2ccccc21 [Eslicarbazepine Acetate],difference in excitability,[1],-1.41
same,difference in startle response,[2],-0.316
same,difference in activity during first hour,[3],-0.636
same,difference in habituation to acoustic stimuli,[4],-4.75
same,difference,[5],-2.32
CC(C)NCC(O)COc1ccc(CCOCC2CC2)cc1 (stereo not given) [Betaxolol (hydrochloride)],difference in excitability,[1],2.57
same,difference in startle response,[2],2.31
same,difference in activity during first hour,[3],11.4
same,difference in habituation to acoustic stimuli,[4],-2.52
same,difference,[5],6.22
COc1cc2nc(N(C)CCCNC(=O)C3CCCO3)nc(N)c2cc1OC (stereo not given) [Alfuzosin (hydrochloride)],difference in excitability,[1],9.01
same,difference in startle response,[2],2.43
same,difference in activity during first hour,[3],5.63
same,difference in habituation to acoustic stimuli,[4],-6.84
same,difference,[5],1.55
CC(=O)Oc1c(C)cc(OCC(O)CNC(C)C)c(C)c1C (stereo not given) [Metipranolol (hydrochloride)],difference in excitability,[1],1.28
same,difference in startle response,[2],4.21
same,difference in activity during first hour,[3],-3.92
same,difference in habituation to acoustic stimuli,[4],5.42
same,difference,[5],0.513
CCN(CC)CC#CCOC(=O)C(O)(c1ccccc1)C1CCCCC1 (stereo not given) [Oxybutynin (hydrochloride)],difference in excitability,[1],-4.54
same,difference in startle response,[2],8.08
same,difference in activity during first hour,[3],-11.4
same,difference in habituation to acoustic stimuli,[4],-8.53
same,difference,[5],-10.5
O=C(NCC1CCCCN1)c1cc(OCC(F)(F)F)ccc1OCC(F)(F)F (stereo not given) [Flecainide (acetate)],difference in excitability,[1],6.44
same,difference in startle response,[2],-12.4
same,difference in activity during first hour,[3],-19.1
same,difference in habituation to acoustic stimuli,[4],-11
same,difference,[5],-18.8
CCCN(CCC)S(=O)(=O)c1ccc(C(=O)O)cc1 [Probenecid],difference in excitability,[1],-3.91
same,difference in startle response,[2],4.06
same,difference in activity during first hour,[3],8.09
same,difference in habituation to acoustic stimuli,[4],3.84
same,difference,[5],9.2
CO[C@H]1C(=O)[C@]2(C)[C@@H](OC)C[C@H]3OC[C@@]3(OC(C)=O)[C@H]2[C@H](OC(=O)c2ccccc2)[C@]2(O)C[C@H](OC(=O)[C@H](O)[C@@H](NC(=O)OC(C)(C)C)c3ccccc3)C(C)=C1C2(C)C [Cabazitaxel],difference in excitability,[1],6.19
same,difference in startle response,[2],4.59
same,difference in activity during first hour,[3],13.7
same,difference in habituation to acoustic stimuli,[4],3.39
same,difference,[5],2.83
CN(C)CCCN1c2ccccc2CCc2ccccc21 [Imipramine (hydrochloride)],difference in excitability,[1],14.5
same,difference in startle response,[2],-8.78
same,difference in activity during first hour,[3],-16.4
same,difference in habituation to acoustic stimuli,[4],-11.2
same,difference,[5],-6.91
NS(=O)(=O)c1cc2c(cc1C(F)(F)F)NC(Cc1ccccc1)NS2(=O)=O (stereo not given) [Bendroflumethiazide],difference in excitability,[1],1.38
same,difference in startle response,[2],-5.47
same,difference in activity during first hour,[3],3.78
same,difference in habituation to acoustic stimuli,[4],-7.63
same,difference,[5],-4.26
COc1cc2c(cc1OC)CC(=O)N(CCCN(C)C[C@H]1Cc3cc(OC)c(OC)cc31)CC2 [Ivabradine (hydrochloride)],difference in excitability,[1],8.58
same,difference in startle response,[2],0.00664
same,difference in activity during first hour,[3],14.5
same,difference in habituation to acoustic stimuli,[4],-0.807
same,difference,[5],9.1
Cc1[nH]c2ccccc2c1CCNCc1ccc(/C=C/C(=O)NO)cc1 [Panobinostat],difference in excitability,[1],7
same,difference in startle response,[2],-4.96
same,difference in activity during first hour,[3],-8.62
same,difference in habituation to acoustic stimuli,[4],3.43
same,difference,[5],1.65
N=C(NCCCCCCNC(=N)NC(=N)Nc1ccc(Cl)cc1)NC(=N)Nc1ccc(Cl)cc1 [Chlorhexidine (hydrochloride)],difference in excitability,[1],11.8
same,difference in startle response,[2],-11
same,difference in activity during first hour,[3],-19.9
same,difference in habituation to acoustic stimuli,[4],-10.2
same,difference,[5],-17.6
CCCCCCCCCCCCCCCC(=O)OC/C=C(C)/C=C/C=C(C)/C=C/C1=C(C)CCCC1(C)C [Retinyl Palmitate],difference in excitability,[1],6.81
same,difference in startle response,[2],5.22
same,difference in activity during first hour,[3],3.08
same,difference in habituation to acoustic stimuli,[4],2.4
same,difference,[5],-4.44
CCCCC(=O)N(Cc1ccc(-c2ccccc2-c2nnn[nH]2)cc1)[C@H](C(=O)O)C(C)C [Valsartan],difference in excitability,[1],-0.389
same,difference in startle response,[2],4.11
same,difference in activity during first hour,[3],2.08
same,difference in habituation to acoustic stimuli,[4],-3.08
same,difference,[5],3.88
CN(C)CCOC(c1ccccc1)c1ccccc1 [Diphenhydramine (hydrochloride)],difference in excitability,[1],-0.341
same,difference in startle response,[2],0.108
same,difference in activity during first hour,[3],-10.6
same,difference in habituation to acoustic stimuli,[4],-3.37
same,difference,[5],3.89
CC(=O)Nc1nnc(S(N)(=O)=O)s1 [Acetazolamide],difference in excitability,[1],-5.01
same,difference in startle response,[2],8.72
same,difference in activity during first hour,[3],14.2
same,difference in habituation to acoustic stimuli,[4],6.2
same,difference,[5],3.65
CCN1CCN(Cc2ccc(Nc3ncc(F)c(-c4cc(F)c5nc(C)n(C(C)C)c5c4)n3)nc2)CC1,difference in excitability,[1],21.9
same,difference in startle response,[2],1.59
same,difference in activity during first hour,[3],-3.04
same,difference in habituation to acoustic stimuli,[4],0.786
same,difference,[5],2.57
CNC(=O)c1ccccc1Sc1ccc2c(/C=C/c3ccccn3)n[nH]c2c1 [Axitinib],difference in excitability,[1],4.07
same,difference in startle response,[2],1.36
same,difference in activity during first hour,[3],-1.06
same,difference in habituation to acoustic stimuli,[4],-0.505
same,difference,[5],6.84
Nc1[nH]c(=O)ncc1F [5-Fluorocytosine],difference in excitability,[1],0.317
same,difference in startle response,[2],1.12
same,difference in activity during first hour,[3],-10.7
same,difference in habituation to acoustic stimuli,[4],-2.78
same,difference,[5],2.67
O=C(CCCN1CC=C(n2c(=O)[nH]c3ccccc32)CC1)c1ccc(F)cc1 [Droperidol],difference in excitability,[1],29
same,difference in startle response,[2],-1.85
same,difference in activity during first hour,[3],12.3
same,difference in habituation to acoustic stimuli,[4],-7.94
same,difference,[5],-0.322
